ELG1 DNA repair = inhibitors of ELG1-dependent DNA repair in HEK293T cells; HEK293T ELG1-luciferase reporter, luminescence, 16 h; DNA damage induced by 5-fluorouridine; Potency, µM (titrated, usually from 46.1 µM), hits mostly inhibitors; 330,000 tested, 2.3% active; note: nearly all actives have a fitted effect of over 55% in size
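Reporter activity after DNA damage by 5-fluorouridine is monitored. Compound-treated cells incubate 16 hr at 37 °C, then ONE-Glo is added for 30 min before luminescence reading.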
RORgamma inh = ROR gamma (mouse) transcription inhibition. Potency, µM (titrated, usually from 53.6 µM), actives largely listed as inhibitors. 310,000 tested, 5.4% active. P51450. Drosophila S2 Gal4-RORgamma UAS-luciferase reporter, 20 h. AID 2551; note: nearly all actives have a fitted effect of over 60% in size
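In this cell-based reporter format, copper sulfate (700 uM final) drives Gal4–ROR gamma fusion expression from a metallothionein promoter in Drosophila Schneider cells; compounds preincubated 1 hr, reporter read after 20 hr at ambient temperature.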
TSHR antagonist = blocks TSH signaling through the human TSH receptor. P16473. AID 504810. 330,000 tested, 0.2% active. activity change, negative = inhibition, % at 11.5 µM. TSHR-expressing cells, TSH-stimulated cAMP HTRF, 2 h; active compounds read low;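 active = activity change below a set negative limit, meaning inhibition stronger than a set level, cut at about -70% in these data; inconclusive = activity change between two set negative limits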
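Inhibition of cAMP made by TSHR-expressing cells under TSH stimulation (4nM final, EC80; 2 h, 37 deg C) is quantified with a one-step lysis HTRF kit, anti-cAMP cryptate versus cAMP-d2.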
B2AR arrestin = beta2AR (human) beta-arrestin recruitment activity. beta-arrestin recruitment to beta2AR, cell-based reporter. Potency, µM (doses to about 46.1 µM), actives largely listed as activators. 330,000 tested, 0.02% active. AID 492947; note: nearly all actives have a fitted effect of over 65% in size
Target sequence (P07550 whole entry, looked up): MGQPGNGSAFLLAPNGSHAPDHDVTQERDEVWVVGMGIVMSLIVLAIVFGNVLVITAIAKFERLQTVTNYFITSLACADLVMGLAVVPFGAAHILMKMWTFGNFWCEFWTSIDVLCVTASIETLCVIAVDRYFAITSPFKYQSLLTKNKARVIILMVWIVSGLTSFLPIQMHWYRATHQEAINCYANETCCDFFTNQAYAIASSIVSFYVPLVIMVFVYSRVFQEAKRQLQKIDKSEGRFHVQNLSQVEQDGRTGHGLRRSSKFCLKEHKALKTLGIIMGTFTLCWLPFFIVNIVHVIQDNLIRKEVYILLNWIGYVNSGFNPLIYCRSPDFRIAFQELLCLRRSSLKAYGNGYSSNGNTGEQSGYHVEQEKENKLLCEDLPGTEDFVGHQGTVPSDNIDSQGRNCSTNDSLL
VP16 counter = Gal4-VP16 reporter inhibition counter-screen. Drosophila S2 Gal4-VP16 UAS-luciferase, luminescence, 20 h. 310,000 tested, 3.5% active. Potency, µM (titrated, usually from 53.6 µM), most hits filed as inhibitors;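 note: Gal4-VP16 expression switched on by copper sulfate through the metallothionein promoter; nearly all actives have a fitted effect of over 50% in size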
A number is an active result; - = inactive; ? = inconclusive; . = no result given; [ ] = another dose, or the depositor's remark. Compounds with a hit are over-represented: about 7.5% of the library has one in this group of screens. Unless noted, calls come from the whole dose curve; as a rule, active = well fitted curve in the direction sought with a large enough effect; inconclusive = small, poorly fitted or top-dose-only effect, or another doubt; inactive = no such curve, though single readings can be large; an effect the other way counts as inactive or inconclusive.

SMILES	ELG1 DNA repair	RORgamma inh	TSHR antagonist	B2AR arrestin	VP16 counter
CC1(C)CC(C)(O)N(Cc2ccccc2)C(=S)N1 (centres undefined)	-	13µM	-	-	16µM
CC(=O)c1ccc(N=Nc2ccc(N(C)C)cc2)cc1	?	-	-	-	-
Cc1ccc(-c2nc(=S)c3c(n2Cc2ccco2)CC(C)(C)OC3)cc1	-	2.82µM	-	-	15.8µM
CCOc1ccccc1C(=O)N[C@H](C(=O)OCc1csc(CC(=O)Nc2ccc(C)cc2)n1)C(C)C	23.1µM	.	-	-	.
COCO/C=C(\NC(C)=O)c1ccccc1	?	.	-	-	.
COCCn1c(C)cc(C(=O)COC(=O)c2ccc([N+](=O)[O-])o2)c1C	?	13µM	-	-	-
Fc1ccccc1NC(=S)N1CCN(C/C=C/c2ccccc2)CC1	-	?	-	-	?
COc1cc(OC)c2c(c1)OC(c1ccccc1)CC2=O (centres undefined)	.	-	.	.	-
COc1ccc(/C=C/c2ccc3c(Br)ccc(O)c3n2)cc1	?	3.16µM	-	-	3.55µM
N/C(=N\OC(=O)c1ccc2c(c1)OCO2)c1ccc(Cl)cc1	?	-	-	-	-
COc1ccc(CNC(=S)Nc2cccc(OC)c2)cc1	-	17.8µM	-	-	12.6µM
Cc1ccc(C)c(OCCn2cc(/C=C(\C#N)C(=O)NCC3CCCO3)c3ccccc32)c1 (centres undefined)	16µM	?	-	-	-
COc1ccc(C(=O)NC(=S)N2CCN(c3ccccc3OC)CC2)cc1OC	-	2.82µM	-	-	5.01µM
Cc1ccnc(NC(=S)NC(=O)c2cccs2)c1	?	2.24µM	-	-	3.98µM
COC(=O)C1=C(C)N(Cc2ccccc2)C2=C(C(C)=O)C[C@@](O)(C(=O)OC)C(=O)N2C1c1ccccc1 (some centres undefined)	.	-[10 µM]	.	.	-[10 µM]
COc1ccc(C2=NCN(c3ccc(C)cc3)C(=S)N2)cc1	?	-	-	-	2.82µM
O=C(CSc1n[nH]c(-c2ccccn2)n1)Nc1ccccc1F	-	3.55µM	-	-	5.01µM
O=C(O)C1C2C=CC(O2)C1C(=O)Nc1cccc(C(F)(F)F)c1 (centres undefined)	-	-	-	-	-
CC(=O)c1c(C(C)=O)c(C)n(Cc2ccccc2)c1C	?	-	-	-	-
Cc1ccc(C(=O)NCCn2cc(SCC(=O)Nc3nnc(C)s3)c3ccccc32)cc1	?	14µM	-	-	-
Cc1cccc(NC(=S)NNC(=O)c2cccc([N+](=O)[O-])c2)c1	-	-	-	-	-
COCCCNC(=S)N/N=C/c1cccc(OC)c1O	?	0.63µM	-	?	1.6µM
CNc1cc(-c2ccccc2C(F)(F)F)ncn1	.	-	.	.	-
CC1Cc2ccccc2N1C(=O)CSc1nc(-c2ccccc2)cs1 (centres undefined)	-	-	-	-	-
O=C(CCSc1ccccc1)Nc1nnc(-c2ccccc2)o1	-	10µM	-	-	11.2µM
SMILES	ELG1 DNA repair	RORgamma inh	TSHR antagonist	B2AR arrestin	VP16 counter
O=C(Nc1cccc(-c2cccc(Cl)c2)c1)C1CCN(Cc2ccccn2)CC1	-	20µM	-	-	?
CSc1ccccc1C(=O)Nc1nc2ccccc2c(=O)[nH]1	?	-	-	-	?
COc1cc(NC(=O)c2cc([N+](=O)[O-])ccc2NC(=O)CNCc2ccccn2)cc(OC)c1	6.5µM	-	-	-	?
CCOc1cc(NC(=S)NCC2CCCO2)c(OCC)cc1NC(=O)c1ccccc1 (centres undefined)	?	6.31µM	-	-	11.2µM
CCN(c1ccc(NC(=O)c2cccc(S(=O)(=O)N3CCN(C)CC3)c2)cc1)C(C)C	-	?	-	-	?
COC(=O)c1cccc(Nc2nc(-c3ccncc3)nc3ccccc23)c1	?	?	-	-	-
COc1ccccc1/C=C/C(=O)NC(=S)N1CCN(C)CC1	-	11.2µM	-	-	15.8µM
C=CCCC	.	-	.	.	-
Cc1ccc(OCCn2cc(C(=S)N3CCCC3)c3ccccc32)cc1C	-	6.31µM	-	-	-[0.365 µM]
Cc1onc(-c2ccccc2)c1C(=O)OCC(=O)Nc1ccc(Cl)cc1	?	.	-	-	.
CC(C)(C)OC(=O)CNC(=O)c1nc[nH]c1C(=O)NCc1ccc(CNC(=O)OC(C)(C)C)cc1	?	?	-	-	?
Cc1ccc(NC(=S)N(Cc2ccco2)C(C)c2cccs2)c(Cl)c1 (centres undefined)	-	-	-	-	-[10 µM]
COc1ccccc1C/C(N)=N/OC(=O)c1cccc([N+](=O)[O-])c1C	23µM	-	-	-	13µM
Cc1onc(-c2ccccc2Cl)c1-c1nc(-c2ccccn2)no1	-	-	-	-	-
FC(F)(F)c1ccccc1-c1cc(NCCN2CCOCC2)ncn1	.	-	.	.	-
CCN(CC(=O)NCc1cccs1)S(=O)(=O)c1ccc(C(C)C)cc1	-	-	-	-	-
Cc1ccc(S(=O)(=O)N2CCN(c3ccccn3)CC2)cc1	-	-	-	-	-
O=C(NC(=S)Nc1sc2c(c1C(=O)O)CCCC2)c1ccccc1	?	-	-	-	-
CC1(C)Cc2c(cnn2-c2ccc(F)cc2)C(NC(=O)c2ccco2)C1 (centres undefined)	-	-	-	-	-
Cc1cc(O)c(C(C[N+](=O)[O-])c2ccc(Cl)cc2Cl)c(=O)o1 (centres undefined)	-	16µM	-	-	?
COc1ccc(-c2c3c([nH]c(=S)c2C#N)CCC3)cc1	-	-	-	-	?
CC(C)NC(=O)N1CCC2(CC1)CCN(S(=O)(=O)c1ccccc1)CC2	.	-	.	.	-
O=c1cc(CSc2ccc(Cl)cc2)nc(-c2ccccn2)[nH]1	?	4µM	-	-	4.5µM
CCOc1ccc(NC(=S)N(CCCN2CCCC2)Cc2cccn2Cc2ccc(Cl)cc2)cc1	-	13µM	-	-	-
Cc1cccc(NC(=O)c2cc([N+](=O)[O-])ccc2NCC2CCCO2)n1 (centres undefined)	15µM	-	-	-	-
SMILES	ELG1 DNA repair	RORgamma inh	TSHR antagonist	B2AR arrestin	VP16 counter
S=c1[nH]cc(-c2ccccc2)n1-c1ccccc1Cl	-	3.55µM	-	-	7.08µM
Cc1cc2nc(/C=C/c3nc4cc(C)c(C)cc4[nH]3)[nH]c2cc1C	?	-	-	-	-
COc1cc(/C=C2/CCC/C(=C\c3cc(O)c(OC)c(Cl)c3)C2=O)cc(Cl)c1O	14.6µM	?	-	-	?
O=C(NC(=S)N1CCN(C/C=C/c2ccccc2)CC1)c1ccc(F)cc1	10.3µM	0.282µM	-	-	0.631µM
CN(CC1CCCO1)S(=O)(=O)c1ccc(C(=O)Nc2ccc3c(c2)OCO3)cc1 (centres undefined)	11.6µM	-	-	-	-
COC(=O)N/N=C/c1cn(Cc2ccccc2F)c2ccccc12	21µM	-	-	-	-
O=C(NCCS(=O)(=O)N1CCN(c2ccccc2F)CC1)c1ccc2c(c1)OCO2	?	.	-	-	.

Assay outcomes as filed in PubChem BioAssay.
